From PubChem BioAssay (EPA / NIEHS)
“And” between values parts separate entries of the source, which are not always exact repeats. Identical values can stand only once. Records with an inconclusive call do not appear. Where a structure was tested more than once in an assay, its records may differ in their call. The source made the active and inactive calls. How the source made its calls, unless noted: active means hit-call score of the fitted dose curve at least 0.9, where 1 is the maximum; inactive means score below 0.9.

Assays:
[1] = target: Retinoic acid receptor RXR-alpha (Homo sapiens) (UniProt P19793); experiment: OT_NURR1_NURR1RXRa_0480: Odyssey Thera (OT) 8-hour HEK293T Protein Complementation Assay for Nurr1/retinoid X receptor (RXR) (AID 2283385; active means hit-call score of the fitted dose curve at least 0.9, where 1 is the maximum)
Retinoic acid receptor RXR-alpha (Homo sapiens), sequence (P19793 whole entry, looked up, the tested form may be a part): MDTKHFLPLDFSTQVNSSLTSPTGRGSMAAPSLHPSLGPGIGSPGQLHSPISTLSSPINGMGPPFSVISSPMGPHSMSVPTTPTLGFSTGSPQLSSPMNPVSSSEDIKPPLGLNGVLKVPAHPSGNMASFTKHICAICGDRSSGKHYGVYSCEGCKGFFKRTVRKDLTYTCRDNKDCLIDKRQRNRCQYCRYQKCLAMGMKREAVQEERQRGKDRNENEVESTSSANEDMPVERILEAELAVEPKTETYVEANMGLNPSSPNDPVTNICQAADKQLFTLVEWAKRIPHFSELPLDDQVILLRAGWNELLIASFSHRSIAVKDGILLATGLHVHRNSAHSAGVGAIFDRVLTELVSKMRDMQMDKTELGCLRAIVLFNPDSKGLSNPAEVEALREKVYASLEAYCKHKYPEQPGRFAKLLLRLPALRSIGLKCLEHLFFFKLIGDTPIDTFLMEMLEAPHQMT
Summary of the method: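 Interaction of Nurr1 with RXRα read as reconstituted reporter fluorescence in a HEK293T fragment-complementation system, 8 h post-treatment; increase over DMSO baseline analysed.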

[2] = target: Peroxisome proliferator-activated receptor gamma (Homo sapiens) (UniProt P37231); experiment: OT_PPARg_PPARgSRC1_0480: Odyssey Thera (OT) 8-hour Protein-Complementation Assay for Peroxisome Proliferator-activated Receptor Gamma / SRC-1 Co-activator (AID 2283387; active means hit-call score of the fitted dose curve at least 0.9, where 1 is the maximum;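 further: nuclear to cytoplasmic split Venus YFP fluorescence ratio reporting PPARg SRC-1 interaction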)
Peroxisome proliferator-activated receptor gamma (Homo sapiens), sequence (P37231 whole entry, looked up, the tested form may be a part): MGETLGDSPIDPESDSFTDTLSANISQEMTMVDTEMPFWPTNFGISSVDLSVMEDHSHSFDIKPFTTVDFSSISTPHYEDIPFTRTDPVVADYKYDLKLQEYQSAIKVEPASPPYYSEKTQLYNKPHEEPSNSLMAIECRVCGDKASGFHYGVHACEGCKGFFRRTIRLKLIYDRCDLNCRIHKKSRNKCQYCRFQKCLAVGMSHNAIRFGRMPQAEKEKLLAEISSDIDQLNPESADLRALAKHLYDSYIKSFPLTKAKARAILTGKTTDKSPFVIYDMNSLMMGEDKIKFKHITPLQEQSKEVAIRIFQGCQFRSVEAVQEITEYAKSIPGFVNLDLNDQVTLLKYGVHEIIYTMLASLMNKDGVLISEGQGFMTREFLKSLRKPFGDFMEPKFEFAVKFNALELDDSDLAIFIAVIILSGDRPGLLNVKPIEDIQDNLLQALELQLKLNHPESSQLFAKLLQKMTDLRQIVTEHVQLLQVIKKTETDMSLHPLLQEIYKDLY
Summary of the method: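 Protein-fragment complementation of split Venus YFP reports PPARg/SRC-1 interaction in HEK293T (transfected 48 h before treatment), exposed 8 h. Readout: N/C fluorescence ratio at 488 nm from imaging, Draq5 for segmentation, positive fit relative to DMSO.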

[3] = target: Peroxisome proliferator-activated receptor gamma (Homo sapiens) (UniProt P37231); experiment: OT_PPARg_PPARgSRC1_1440: Odyssey Thera (OT) 24-hour Protein-Complementation Assay for Peroxisome Proliferator-activated Receptor Gamma/ SRC-1 Co-activator (AID 2283388; active means hit-call score of the fitted dose curve at least 0.9, where 1 is the maximum;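 further: nuclear to cytoplasmic ratio of reconstituted Venus YFP fluorescence in fixed imaged cells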)
Summary of the method: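 Readout is the 488 nm N/C fluorescence ratio from fixed, Draq5-stained HEK293T cells after 24 h compound exposure. Cells carried transiently transfected PPARg and SRC-1 fused to Venus fragments, transfected 48 h before treatment.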

[4] = CEETOX_H295R_11DCORT: CeeTox H295R High-throughput Steroidogenesis Assay for 11-Deoxycortisol (11DCORT) (AID 2283432); conditions: actives raise or lower the signal;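 on AC50: 11-deoxycortisol secreted into the medium measured by LC-MS/MS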
Summary of the method: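 Human adrenal H295R cells were prestimulated with 10 uM forskolin for 48 h, then exposed to test chemical (0.1% DMSO final) for 48 h. Medium 11-deoxycortisol was quantified by MTBE extraction and HPLC-MS/MS; bidirectional fitting relative to DMSO.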

[5] = CEETOX_H295R_OHPREG: CeeTox H295R High-throughput Steroidogenesis Assay for OH-Pregnenolone (OHPREG) (AID 2283434); conditions: actives raise or lower the signal
Summary of the method: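 Readout: HPLC-MS/MS of 17alpha-hydroxypregnenolone in medium after 48 h chemical exposure of H295R cells pretreated with forskolin. Values fitted bidirectionally relative to DMSO; chemicals reducing viability to 20–70% were retested after 10-fold dilution.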

[6] = CEETOX_H295R_OHPROG: CeeTox H295R High-throughput Steroidogenesis Assay for OH-Progesterone (OHPROG) (AID 2283435); conditions: actives raise or lower the signal;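 on AC50: 17alpha-hydroxyprogesterone secreted into medium measured by HPLC-MS/MS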
Summary of the method: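 Medium steroid levels read by LC-MS/MS after 48 h chemical treatment (0.1% DMSO) of human adrenal H295R cells that had been forskolin-primed (10 uM, 48 h). Gain or loss fitted against DMSO; MTT cytotoxicity checked per well.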

[7] = CEETOX_H295R_ANDR: CeeTox H295R High-throughput Steroidogenesis Assay for Androstenedione (ANDR) (AID 2283436); conditions: actives raise or lower the signal
Summary of the method: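 Steroidogenesis in H295R adrenal cells after 48 h dosing; androstenedione quantified by LC-MS/MS, with DMSO as negative control and baseline for bidirectional curve fitting.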

[8] = CEETOX_H295R_CORTIC: CeeTox H295R High-throughput Steroidogenesis Assay for Corticosterone (CORTIC) (AID 2283437); conditions: actives raise or lower the signal;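 further: corticosterone secreted into medium quantified by mass spectrometry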
Summary of the method: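 Steps: seed H295R, adhere overnight; 10 uM forskolin 48 h; replace with chemical (0.1% DMSO) 48 h; extract medium with MTBE; quantify corticosterone by HPLC-MS/MS; score bidirectionally vs DMSO.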

[9] = CEETOX_H295R_CORTISOL: CeeTox H295R High-throughput Steroidogenesis Assay for Cortisol (AID 2283438); conditions: actives raise or lower the signal;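 further: cortisol secreted into medium quantified by LC-MS/MS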
Summary of the method: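 Cortisol measured by HPLC-MS/MS after MTBE extraction of medium from H295R cells exposed 48 h to chemical (0.1% DMSO), following 48 h prestimulation with 10 uM forskolin. Viability assessed by MTT in the same wells.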

[10] = CEETOX_H295R_DOC: CeeTox H295R High-throughput Steroidogenesis Assay for DOC (AID 2283439); conditions: actives raise or lower the signal
Summary of the method: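 11-Deoxycorticosterone quantified in medium by MTBE extraction and HPLC-MS/MS after 48 h chemical exposure (0.1% DMSO) of forskolin-primed (10 uM, 48 h) H295R cells. Same-well MTT viability; data fitted bidirectionally against DMSO.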

[11] = CEETOX_H295R_ESTRADIOL: CeeTox H295R High-throughput Steroidogenesis Assay for Estradiol (AID 2283440); conditions: actives raise or lower the signal;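 further: estradiol secreted into medium quantified by LC-MS/MS after dansyl derivatisation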
Summary of the method: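 Estradiol in spent medium measured by LC-MS/MS after dansyl chloride derivatisation. Forskolin-primed (10 uM, 48 h) human adrenal H295R cells received test chemical 48 h at 0.1% DMSO; concentrations lowered until MTT viability >/=70%.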

[12] = CEETOX_H295R_PROG: CeeTox H295R High-throughput Steroidogenesis Assay for Progesterone (PROG) (AID 2283442); conditions: actives raise or lower the signal
Summary of the method: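 Progesterone secreted by human H295R cells was measured by LC-MS/MS following 48 h chemical exposure at 0.1% DMSO, preceded by 48 h forskolin (10 uM) stimulation. Same-well MTT viability; cytotoxic concentrations diluted 10- or 100-fold and retested.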

[13] = read-out: Fatty acid synthase (Homo sapiens) (UniProt P49327); experiment: LTEA_HepaRG_FASN: Life Technologies and Expression Analysis (LTEA) Assay for Fatty Acid Synthase (FASN) using HepaRG (AID 2283448); conditions: mRNA level, 48 h; actives raise or lower the signal
Summary of the method: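 FASN transcript measured by TaqMan qRT-PCR, normalised to three housekeeping genes, after 48 h chemical exposure of HepaRG cells. Eight-point half-log series from 100 uM in 0.5% DMSO, duplicates; gain or loss fitted against vehicle.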

[14] = read-out: Cyclin D2 (CCND2), CCND2 (gene 894); experiment: LTEA_HepaRG_CCND2: Life Technologies and Expression Analysis (LTEA) Assay for Cyclin D2 (CCND2) using HepaRG (AID 2283449); conditions: mRNA level, 48 h; actives raise or lower the signal;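 further: CCND2 transcript measured by TaqMan qRT-PCR and normalised to three housekeeping genes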
Summary of the method: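 In this HepaRG study, an eight-point concentration series (max 100 uM, 0.5% DMSO) is applied for 48 h. CCND2 mRNA change is derived by qRT-PCR normalised to ACTB, GAPDH and POLR2A.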

[15] = read-out: Cyclin Dependent Kinase Inhibitor 1A (CDKN1A), CDKN1A (gene 1026); experiment: LTEA_HepaRG_CDKN1A: Life Technologies and Expression Analysis (LTEA) Assay for Cyclin Dependent Kinase Inhibitor 1A (CDKN1A) using HepaRG (AID 2283450); conditions: mRNA level, 48 h; actives raise or lower the signal
Summary of the method: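 Expression quantified by Fluidigm qRT-PCR with ACTB, GAPDH and POLR2A normalization, fitted bidirectionally against 0.5% DMSO. Cells: HepaRG, plated 48 h then treated 48 h in serum-free induction medium, top concentration 100 uM with half-log dilutions.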

[16] = read-out: Cyclin D1 (CCND1), CCND1 (gene 595); experiment: LTEA_HepaRG_CCND1: Life Technologies and Expression Analysis (LTEA) Assay for Cyclin D1 (CCND1) using HepaRG (AID 2283451); conditions: mRNA level, 48 h; actives raise or lower the signal;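 on AC50: TaqMan qRT-PCR transcript level normalised to ACTB GAPDH and POLR2A housekeeping genes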
Summary of the method: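 Expression of CCND1 was quantified by qRT-PCR on Fluidigm arrays using ACTB, GAPDH and POLR2A as reference genes. HepaRG cultures, plated 48 h beforehand, were dosed for 48 h at up to 100 uM (half-log, 8 points) in 0.5% DMSO.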

[17] = read-out: catalase (CAT), CAT (gene 847); experiment: LTEA_HepaRG_CAT: Life Technologies and Expression Analysis (LTEA) Assay for catalase (CAT) using HepaRG (AID 2283452); conditions: mRNA level, 48 h; actives raise or lower the signal;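 on AC50: TaqMan qRT-PCR signal normalized to ACTB GAPDH and POLR2A housekeeping genes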
Summary of the method: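 Differentiated HepaRG cells in serum-free induction medium were dosed 48 h in duplicate, eight half-log concentrations from 100 uM in 0.5% DMSO. Transcript measured by TaqMan qRT-PCR, normalised to ACTB/GAPDH/POLR2A, fitted bidirectionally against DMSO.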

[18] = target: Retinoic acid receptor RXR-alpha (Homo sapiens) (UniProt P19793); experiment: OT_NURR1_NURR1RXRa_1440: Odyssey Thera (OT) 24-hour HEK293T Protein Complementation Assay for Nurr1/retinoid X receptor (RXR) (AID 2283386; active means hit-call score of the fitted dose curve at least 0.9, where 1 is the maximum)
Summary of the method: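 Gain in fluorescence, fitted relative to DMSO, reflects Nurr1–RXRα association in HEK293T cells after 24 h dosing. Bait and prey are each linked to a reporter-protein fragment that reassembles on interaction.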

[19] = read-out: Tumor necrosis factor receptor superfamily member 6 (Homo sapiens) (UniProt P25445); experiment: LTEA_HepaRG_FAS: Life Technologies and Expression Analysis (LTEA) Assay for Fas cell surface death receptor (FAS) using HepaRG (AID 2283447); conditions: mRNA level, 48 h; actives raise or lower the signal
Summary of the method: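 Differentiated human HepaRG cells, pre-cultured 48 h, were exposed in duplicate for 48 h to 8-point half-log concentrations (top 100 uM, 0.5% DMSO) in serum-free induction medium; FAS mRNA measured by qRT-PCR, normalized to ACTB/GAPDH/POLR2A, bidirectional fit versus DMSO.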

Measured: AC50

Fatty acid synthase (Homo sapiens), sequence (P49327 whole entry, looked up): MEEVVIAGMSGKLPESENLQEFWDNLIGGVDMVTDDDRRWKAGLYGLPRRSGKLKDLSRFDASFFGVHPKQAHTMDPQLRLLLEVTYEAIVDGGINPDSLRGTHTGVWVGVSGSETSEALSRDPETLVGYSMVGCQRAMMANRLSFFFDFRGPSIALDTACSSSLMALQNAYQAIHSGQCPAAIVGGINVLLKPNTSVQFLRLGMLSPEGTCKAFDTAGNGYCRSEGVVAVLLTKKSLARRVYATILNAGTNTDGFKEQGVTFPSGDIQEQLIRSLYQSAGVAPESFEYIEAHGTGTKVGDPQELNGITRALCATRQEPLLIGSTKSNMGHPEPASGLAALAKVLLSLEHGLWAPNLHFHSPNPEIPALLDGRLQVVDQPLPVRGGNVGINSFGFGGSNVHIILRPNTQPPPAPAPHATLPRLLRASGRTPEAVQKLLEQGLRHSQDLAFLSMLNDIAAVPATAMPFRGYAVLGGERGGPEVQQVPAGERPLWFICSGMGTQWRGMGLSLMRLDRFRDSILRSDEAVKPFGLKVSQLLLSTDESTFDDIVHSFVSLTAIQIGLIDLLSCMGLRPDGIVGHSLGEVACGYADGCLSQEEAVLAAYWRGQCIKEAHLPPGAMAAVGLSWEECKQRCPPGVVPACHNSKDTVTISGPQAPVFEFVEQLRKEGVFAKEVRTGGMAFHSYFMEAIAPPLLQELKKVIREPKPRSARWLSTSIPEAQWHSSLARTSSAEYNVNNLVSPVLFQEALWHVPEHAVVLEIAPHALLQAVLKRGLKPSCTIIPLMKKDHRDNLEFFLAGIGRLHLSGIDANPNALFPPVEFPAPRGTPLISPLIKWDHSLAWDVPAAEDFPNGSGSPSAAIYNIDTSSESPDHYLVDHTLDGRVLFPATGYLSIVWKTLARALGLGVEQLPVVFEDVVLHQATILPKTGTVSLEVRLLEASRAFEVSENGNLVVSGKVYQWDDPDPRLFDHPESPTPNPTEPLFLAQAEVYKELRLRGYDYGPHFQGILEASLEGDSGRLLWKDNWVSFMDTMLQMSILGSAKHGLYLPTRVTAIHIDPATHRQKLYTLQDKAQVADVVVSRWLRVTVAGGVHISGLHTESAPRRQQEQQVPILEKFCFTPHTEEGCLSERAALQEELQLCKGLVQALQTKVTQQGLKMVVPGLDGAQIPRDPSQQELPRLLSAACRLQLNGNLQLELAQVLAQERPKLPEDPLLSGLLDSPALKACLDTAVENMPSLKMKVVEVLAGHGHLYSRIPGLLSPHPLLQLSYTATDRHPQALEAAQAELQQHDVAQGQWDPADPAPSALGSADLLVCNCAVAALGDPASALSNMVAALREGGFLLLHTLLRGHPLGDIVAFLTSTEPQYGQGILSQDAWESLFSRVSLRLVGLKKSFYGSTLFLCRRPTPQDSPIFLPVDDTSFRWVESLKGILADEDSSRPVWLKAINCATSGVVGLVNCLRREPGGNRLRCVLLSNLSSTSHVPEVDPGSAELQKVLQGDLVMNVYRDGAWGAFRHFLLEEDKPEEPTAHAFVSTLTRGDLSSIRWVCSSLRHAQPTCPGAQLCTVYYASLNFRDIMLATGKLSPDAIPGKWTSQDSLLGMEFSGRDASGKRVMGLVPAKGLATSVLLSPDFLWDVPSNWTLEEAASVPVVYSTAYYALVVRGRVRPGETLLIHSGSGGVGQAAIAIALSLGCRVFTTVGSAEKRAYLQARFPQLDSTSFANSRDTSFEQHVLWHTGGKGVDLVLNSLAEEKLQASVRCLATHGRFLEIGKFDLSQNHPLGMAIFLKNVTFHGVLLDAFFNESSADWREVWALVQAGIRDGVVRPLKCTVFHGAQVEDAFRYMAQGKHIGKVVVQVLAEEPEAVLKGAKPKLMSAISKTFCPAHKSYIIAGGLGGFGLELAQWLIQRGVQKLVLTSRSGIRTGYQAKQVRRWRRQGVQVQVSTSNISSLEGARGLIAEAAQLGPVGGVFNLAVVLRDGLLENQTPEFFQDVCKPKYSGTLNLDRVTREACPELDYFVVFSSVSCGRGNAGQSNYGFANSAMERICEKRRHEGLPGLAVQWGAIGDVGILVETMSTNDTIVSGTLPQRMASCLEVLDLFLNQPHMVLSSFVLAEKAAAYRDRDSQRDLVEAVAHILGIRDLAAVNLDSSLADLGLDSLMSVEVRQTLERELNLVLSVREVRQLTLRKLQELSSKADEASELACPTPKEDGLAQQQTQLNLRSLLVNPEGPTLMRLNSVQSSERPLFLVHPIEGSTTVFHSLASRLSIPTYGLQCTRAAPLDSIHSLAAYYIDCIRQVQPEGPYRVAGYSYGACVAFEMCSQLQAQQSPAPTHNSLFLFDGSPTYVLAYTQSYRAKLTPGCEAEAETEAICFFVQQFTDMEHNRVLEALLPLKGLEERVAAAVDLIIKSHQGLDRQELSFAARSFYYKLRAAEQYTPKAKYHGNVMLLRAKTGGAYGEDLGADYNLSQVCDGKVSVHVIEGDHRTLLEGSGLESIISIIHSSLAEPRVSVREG

O=[N+]([O-])c1c(Cl)c(Cl)c(Cl)c(Cl)c1Cl
active: [16] 50 µM
not listed: [18] | [19]
inactive: all other assays above

CC(C)(C)C(O)C(Oc1ccc(Cl)cc1)n1cncn1 (centres undefined)
active: [6] 18.3 µM and 3.14 µM and 3.31 µM | [13] 32.7 µM and 50 µM and 27.9 µM
inactive: [1] | [18] | [2] | [3] | [5] | [6] | [12] | [14] | [15] | [16] | [17]

CCOC1Oc2ccc(OS(C)(=O)=O)cc2C1(C)C (centres undefined)
active: [15] 87.1 µM | [16] 76.1 µM | [17] 74.1 µM
inactive: [1] | [18] | [2] | [3] | [13] | [14]

COP(=S)(OC)Oc1ccc(SC)c(C)c1
active: [4] 41.5 µM | [6] 21.5 µM
not listed: [7] | [13]
inactive: all other assays above

CNC(=O)Oc1ccccc1OC(C)C
not listed: [7] | [19]
inactive: all other assays above

O=S1OCC2C(CO1)C1(Cl)C(Cl)=C(Cl)C2(Cl)C1(Cl)Cl (centres undefined)
active: [15] 79.1 µM | [17] 52.3 µM
inactive: [2] | [3] | [13] | [16]
